Screening data: PubChem BioAssay, several laboratories
Gli-Sufu block = Gli-Sufu pathway antagonists, primary screen, luciferase luminescence, Sufu-KO-LIGHT cells, uHTS | Sufu-KO-LIGHT fibroblasts, Gli luciferase reporter luminescence | inhibition, % at 5 µM | hit rate 0.74% among 340,000;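 active = inhibition above about 55%, limit read from the data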
Beta apoptosis = inhibitors of cytokine-induced beta cell apoptosis, primary screen, luminescence; INS-1E cytokine-induced death, ATP luminescence, 48 h; percent of positive-control rescue, neutral wells zero; protection from apoptosis, % (test concentration not listed); hit rate 0.8% among 300,000; AID 435005, 2010;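 active = Every replicate reaches about 75%, or at least half do and their mean reaches it too, limit read from the data; inconclusive = At least half of replicates reach the limit but their mean does not; inactive = Under half of replicates reach the limit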;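 also: higher means more ATP so stronger rescue from cytokine killing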
MPTP block = mitochondrial permeability transition pore inhibitors, primary screen, biochemical, isolated mouse mitochondria, absorbance. inhibition, % at 10 µM. Ca2+ swelling absorbance, 30 min. hit rate 1.4% among 360,000;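 active = inhibition of 50% or more, scaled per plate between neutral and stimulator controls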
Mdm2-MdmX inh = inhibitors of human Mdm2-MdmX association, primary screen, cell-based, luminescence, split luciferase, SaOS-2, uHTS | hit rate 3% among 330,000 | inhibition, % at 8 µM | SaOS-2 split-luciferase Mdm2/MdmX complementation | Protein Mdm4 (Homo sapiens) + E3 ubiquitin-protein ligase Mdm2 (Homo sapiens), … | AID 485346, 2010;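 active = inhibition of at least 50% at 8 µM in the primary screen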
Target sequence (O15151 whole entry, looked up): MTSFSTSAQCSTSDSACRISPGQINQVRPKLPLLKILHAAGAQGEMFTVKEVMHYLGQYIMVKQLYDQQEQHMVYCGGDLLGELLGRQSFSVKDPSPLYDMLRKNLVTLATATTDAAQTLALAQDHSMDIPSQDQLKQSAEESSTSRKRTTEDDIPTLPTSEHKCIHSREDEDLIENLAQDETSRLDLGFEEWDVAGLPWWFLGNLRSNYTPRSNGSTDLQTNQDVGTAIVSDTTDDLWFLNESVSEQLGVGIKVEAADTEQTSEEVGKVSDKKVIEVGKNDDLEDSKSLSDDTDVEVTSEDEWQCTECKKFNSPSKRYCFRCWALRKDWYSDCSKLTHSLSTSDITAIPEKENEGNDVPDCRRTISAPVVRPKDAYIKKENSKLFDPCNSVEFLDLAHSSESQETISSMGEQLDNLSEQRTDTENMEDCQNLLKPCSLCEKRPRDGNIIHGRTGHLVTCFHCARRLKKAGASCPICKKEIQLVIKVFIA
Target sequence (Q00987 whole entry, looked up): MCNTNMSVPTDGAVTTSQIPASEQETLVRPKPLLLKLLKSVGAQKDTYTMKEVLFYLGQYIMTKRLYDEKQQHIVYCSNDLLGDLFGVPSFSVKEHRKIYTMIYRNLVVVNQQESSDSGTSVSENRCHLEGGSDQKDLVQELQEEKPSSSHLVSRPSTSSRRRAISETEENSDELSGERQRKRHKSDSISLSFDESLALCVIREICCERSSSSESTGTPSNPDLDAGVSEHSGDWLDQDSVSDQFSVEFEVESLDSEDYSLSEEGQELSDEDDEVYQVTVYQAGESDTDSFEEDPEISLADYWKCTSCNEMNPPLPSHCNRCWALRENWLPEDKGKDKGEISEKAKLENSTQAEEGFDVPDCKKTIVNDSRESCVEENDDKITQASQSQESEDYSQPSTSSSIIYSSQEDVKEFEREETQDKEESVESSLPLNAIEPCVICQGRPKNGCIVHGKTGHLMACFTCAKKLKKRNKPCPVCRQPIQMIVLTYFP
NR3A LBD binder = binders of NR3A ligand-binding domain, primary screen, biophysical, differential scanning fluorimetry, uHTS; Tm shift relative to glycine control, % at 25 µM; hit rate 2.5% among 340,000; AID 1259313, 2017; NR3A LBD differential scanning fluorimetry, Tm shift; 0% = protein alone, 100% = glycine-bound protein;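 active = melting temperature shift of at least 10% of the positive control shift, at one fixed dose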
CSC inhib = cancer stem cell viability inhibitors, primary screen, luminescence; AID 2717, 2010; hit rate 1.1% among 300,000; cancer stem cell-like cells viability; inhibition, % at 7.5 µM; in the data active = inhibition above about 75%; inconclusive = no clear call, values can overlap the other calls; tested in HMLE shEcad cells
MPTP counter = fluorescence retest of MPTP screen hits in isolated mitochondria, single concentration. membrane potential, Rhodamine 123 fluorescence. inhibition, % at 10 µM. AID 624504, 2012. shares compounds with MPTP block. hit rate 78% among 5,000; in the data active = inhibition above about 22%
MPTP abs DR = mitochondrial permeability transition pore inhibitors, dose response, biochemical, absorbance, uHTS hits; shares compounds with MPTP block; isolated mitochondria swelling; IC50, µM; hit rate 58% among 780; in the data active = IC50 below about 20 µM
MPTP counter DR = fluorescent counter-screen in isolated mitochondria, dose response, counter-screen for MPTP inhibitor project, biochemical, fluorescence, uHTS hits; IC50, µM; hit rate 49% among 780; isolated mitochondria counterscreen, fluorescence read-out; shares compounds with MPTP block; AID 651564, 2012; in the data active = IC50 below about 80 µM
Each line names hits and unclear results; the compound was inactive in the other large screens (follow-up assays come after a bar, where shown). A selection: hits, their analogues and other compounds. The true share with any hit is near 6.6%.

Cc1ccc(NC(=O)c2cccs2)cc1S(=O)(=O)Nc1cccc(Cl)c1	MPTP block 60, NR3A LBD binder 35 | MPTP counter 68
O=C(CN1C(=O)NC2(CCCC2)C1=O)Nc1ccc(F)c(Cl)c1	none
CC(/C=N/NC(=O)c1cccc(F)c1)=C\c1ccccc1	none
COc1ccc(C(=O)Nc2ccc(-c3cn4ccsc4n3)cc2)cc1S(=O)(=O)N1CCOCC1	MPTP block 58, NR3A LBD binder 27 | MPTP counter inactive | MPTP abs DR inactive | MPTP counter DR inactive
O=C(NCc1ccccc1)c1sc(=S)n2c1[nH]c(=O)c1ccccc12	MPTP block 86, NR3A LBD binder 12 | MPTP counter 89
O=C(CSc1ncnc2c1cnn2-c1ccccc1)Nc1ccc2c(c1)OCO2	MPTP block 67 | MPTP counter inactive | MPTP abs DR 5.2 | MPTP counter DR 6.4
CCN1/C(=C/c2ccc3cc(C)ccc3[n+]2CC)Sc2cc(C)ccc21	Gli-Sufu block 90, MPTP block 98 (no result: Beta apoptosis, Mdm2-MdmX inh, CSC inhib) | MPTP counter 103
O=[N+]([O-])c1ccc(N2CCN(Cc3ccccc3)CC2)c2c1no[n+]2[O-]	MPTP block 98.5 (no result: Gli-Sufu block, Beta apoptosis, Mdm2-MdmX inh, NR3A LBD binder, CSC inhib) | MPTP counter inactive
CC1C(c2ccccc2)OCCN1C(=S)Nc1ccc(S(=O)(=O)N2CCCCC2)cc1 (stereo not drawn)	none (no result: Gli-Sufu block, Beta apoptosis, Mdm2-MdmX inh, NR3A LBD binder, CSC inhib)
Nc1c(C(=O)N/N=C/c2cccnc2)oc2nc(-c3ccccc3)cc(-c3ccco3)c12	none
CCCCCc1cc(O)c2c(C)cc(=O)oc2c1	Beta apoptosis 130, MPTP block 86 | MPTP counter 79
O=C(Nc1ccccc1)Nc1ccc(Cl)nc1Cl	MPTP block 73 | MPTP counter 88
O=C(N[C@@H](Cc1ccccc1)C(=O)N[C@@H](Cc1ccccc1)C(=O)O)OCc1ccccc1	none
O=C(Nc1ncc(S(=O)(=O)c2ccc([N+](=O)[O-])cc2)s1)c1cccc2ccccc12	MPTP block 54.1, NR3A LBD binder 10.8, CSC inhib 112.1 | MPTP counter 79.0
COC(=O)c1ccc2c(=O)n(Cc3ccc(C(=O)NCCCN4CCOCC4)cc3)c(=S)[nH]c2c1	none
O=C(NCc1ccc(Cl)nc1)c1csc([C@@H]2C[C@H](O)[C@@H](CO)O2)n1	none (no result: Gli-Sufu block, Beta apoptosis, Mdm2-MdmX inh, NR3A LBD binder, CSC inhib)
S=C(c1cn(CCOc2ccccc2)c2ccccc12)N1CCCC1	none
C#CCNC(=O)C1=C[C@@H](C)[C@H](CCCO)[C@@H](OCC)O1	none
COc1cc(/C=C/c2noc(-c3ccccc3O)n2)cc(OC)c1OC	none
O=C(COC(=O)c1ccco1)Nc1nc2c(F)c(F)c(F)cc2s1	none
COc1cc(/C=N/NC(=O)C23CC4CC(CC(C4)C2)C3)cc(Br)c1O	none
O=C(/C=C/c1cccs1)c1ccc(NC(=O)c2cccc(Br)c2)cc1	MPTP block 54, NR3A LBD binder 27 (no result: CSC inhib) | MPTP counter 62
CN(C)CCNC(=O)c1cccc2nc3c(ccc4ccccc43)nc12	none (no result: Beta apoptosis, Mdm2-MdmX inh, CSC inhib)
O=C(Nc1ccc2oc(=O)ccc2c1)c1cc2ccccc2o1	none
O=C1c2cc(Cl)ccc2-c2c(O)cc(Cl)cc21	MPTP block 98.7, NR3A LBD binder 13.7 (no result: Beta apoptosis, Mdm2-MdmX inh, CSC inhib) | MPTP counter 77.8
CC(C)c1nnc(NC(=O)C2CCCN2C(=O)Nc2cccc(Cl)c2)s1 (stereo not drawn)	none
O=C(CSc1nc2ccccc2s1)N1CCCCC1	none
O=C(NC(=S)Nc1ccc(N2CCOCC2)c(Cl)c1)c1cncc(Br)c1	none
CC(C)(C)c1ccc(C(=O)CCC(=O)OCC(=O)NCCc2ccc(S(N)(=O)=O)cc2)cc1	none (no result: CSC inhib)
O=C(CSc1ccc(C(F)(F)F)cc1[N+](=O)[O-])Nc1ccccc1	MPTP block 59 | MPTP counter 61
CCCCCCC#Cc1cncc(C(=O)NNC(=O)Nc2cc(Cl)cc(Cl)c2)c1	MPTP block 55, NR3A LBD binder 16 | MPTP counter 55
CCOC(=O)c1sc(NC(=O)c2ccncc2)c(C#N)c1C	MPTP block 97 | MPTP counter 87
Fc1cccc(NC(=S)NCc2ccccc2Cl)c1	MPTP block 85.9 | MPTP counter 96.9
Cc1nnc(SCC(=O)N2CCCC2)n1-c1ccc(F)cc1	none
CCC(C)Sc1cc(C(F)(F)F)c(C(=O)Nc2ccc(Cl)cc2)cn1 (stereo not drawn)	MPTP block 75 | MPTP counter 87
CCOc1ccc(OCC(=O)c2c(O)c3ccccc3oc2=O)cc1	none
S=C(NCc1ccc(Cl)cc1)Nc1ccccc1	MPTP block 65.0 | MPTP counter 92.6
CCCC(=O)N1CCN(c2nc(CC(C)C)c3c(c2C#N)CCC3)CC1	none
O=C1NC2(CCCCC2)C(=O)N1CCN1C(=O)c2ccccc2C1=O	none
CC(=O)c1ccc(NC(=S)NCCc2cccc(Cl)c2)cc1	MPTP block 86, NR3A LBD binder 26 | MPTP counter 95
Cc1cc(CNC(=O)COC(=O)c2ccc(Cl)c(N)c2)cc(C)c1O	none
Brc1ccccc1OCCCCn1cnc2ccccc21	MPTP block 84.9 (no result: Gli-Sufu block) | MPTP counter 90.5
O=C(COC(=O)COc1ccccc1)Nc1cccc([N+](=O)[O-])c1	none
Oc1ccc(Cl)cc1-c1cc(C(F)(F)C(F)F)nc(-c2ccccc2)n1	MPTP block 90 | MPTP counter inactive | MPTP abs DR 8.1 | MPTP counter DR <2.5
O=C(NCCN1C(=O)S/C(=C\c2ccc(Cl)c(Cl)c2)C1=O)C1COc2ccccc2O1 (stereo not drawn)	MPTP block 99 | MPTP counter 92
COC(=O)C1CCN(C(=O)/C(C)=C\c2ccccc2)CC1	none
Cc1nc(Nc2ccccc2Cl)sc1C(=O)Nc1ccccc1	none (no result: CSC inhib)
COc1cc(OC)c(C(=O)Nc2ccc3ccccc3c2)cc1OC	none
